Tau fibril FP: qHTS for Inhibitors of Tau Fibril Formation, Fluorescence Polarization | Microtubule-associated protein tau (Homo sapiens), P10636 | K18 P301L tau heparin fibrillization, Alexa594 FP, 6 h | Potency, µM (doses to about 57.7 µM), usual class: inhibitors | 280,000 tested, 0.39% active; note: nearly all actives have a fitted effect of over 55% in size
Target sequence (P10636 561-689 P618L limits assumed): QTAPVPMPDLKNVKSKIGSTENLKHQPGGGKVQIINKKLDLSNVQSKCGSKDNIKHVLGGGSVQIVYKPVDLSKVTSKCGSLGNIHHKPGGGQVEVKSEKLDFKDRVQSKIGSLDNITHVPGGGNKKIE
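Heparin (20 uM) drove fibril formation of recombinant tau K18 P301L, 15 uM unlabeled with 0.24 uM Alexa 594 label, for 6 hr at 37 C in 100 mM sodium acetate pH 7. Fluorescence polarization (555/632 nm) read 1 hr after 30 uM ThT.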
Sfp inh: qHTS Assay for Inhibitors of Bacillus subtilis Sfp phosphopantetheinyl transferase (PPTase) | Potency, µM, hits mostly inhibitors | AID 1490, 2009 | 310,000 tested, 3.5% active | 4'-phosphopantetheinyl transferase ffp (Bacillus subtilis), Q9F4F7 | Biochemical Sfp PPTase activity, qHTS;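 note: the enzyme is Sfp with the accession as filed and its product quenches rhodamine fluorescence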
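Buffer: 50 mM Hepes-Na pH 7.6, 10 mM MgCl2, 0.01% Nonidet P-40, 0.01% BSA. Enzyme 15 nM, pre-exposed to compound 15 min; substrates then added and fluorescence change tracked over 30 min.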
Tau fluor cs: Counterscreen qHTS for Inhibitors of Tau Fibril Formation, Fluorescence Polarization; Potency, µM (top dose mostly 57.7 µM); 280,000 tested, 0.93% active; tau K18 P301L Alexa594 fluorescence, heparin fibrillization; note: nearly all actives have a fitted effect of over 55% in size
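Human tau K18 P301L (15 uM unlabeled, 0.24 uM Alexa 594-labeled) in 100 mM sodium acetate pH 7 with 20 uM heparin, 6 hr at 37 C. ThT 30 uM added, 1 hr ambient; Alexa 594 FP and total fluorescence read at 555/632 nm.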
Tau ThT inhib: qHTS for Inhibitors of Tau Fibril Formation, Thioflavin T Binding; recombinant tau K18 P301L, heparin-induced fibrillization, ThT fluorescence; Potency, µM (top dose mostly 57.4 µM), actives largely listed as inhibitors; 270,000 tested, 2.1% active; note: nearly all actives have a fitted effect of over 55% in size
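ThT emission at 510 nm, taken 1 hr after adding 30 uM dye, quantifies aggregates formed when 20 uM heparin acts on human tau K18 P301L for 6 hr at 37 C.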
Coupling enz: qHTS Assay for Inhibitors of Fructose-1,6-bisphosphate Aldolase from Giardia Lamblia: Coupling assay counterscreen | coupling enzyme system counterscreen, AmpLite Red fluorescence | activity change, negative = inhibition, % at 58.2 µM, hits read low | 290,000 tested, 0.67% active | AID 2472, 2010; in the data active = activity change below about -30%
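Counterscreen of the coupled detection system alone, without aldolase: glyceraldehyde-3-phosphate coupling enzymes plus AmpLite Red readout. Compounds at 57.5 uM final, 10 min RT preincubation, 20 min RT reaction, fluorescence 525/598 nm.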
G9a inh: qHTS Assay for Inhibitors of Histone Lysine Methyltransferase G9a | Histone-lysine N-methyltransferase EHMT2 (Homo sapiens), Q96KQ7 | G9a H3K9 monomethylation, AlphaScreen, 2 h | Potency, µM (highest dose often 102 µM), hits mostly inhibitors | 350,000 tested, 8.8% active | AID 504332, 2011; note: nearly all actives have a fitted effect of over 75% in size
Target sequence (Q96KQ7 913-1193 limits assumed): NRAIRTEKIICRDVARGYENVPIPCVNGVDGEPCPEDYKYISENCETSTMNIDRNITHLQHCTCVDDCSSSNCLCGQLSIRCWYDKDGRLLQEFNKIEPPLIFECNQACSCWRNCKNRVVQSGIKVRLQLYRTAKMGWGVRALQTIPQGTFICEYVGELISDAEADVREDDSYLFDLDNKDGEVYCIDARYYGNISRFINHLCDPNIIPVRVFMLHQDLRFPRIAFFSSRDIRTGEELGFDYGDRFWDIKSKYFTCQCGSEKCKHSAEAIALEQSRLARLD
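G9a (20 nM) was preincubated 15 min with compound, then reacted 2 h at room temperature with 500 nM biotin-H3K9 peptide and 20 µM SAM. Monomethyl-H3K9 detected by AlphaScreen using anti-H3K9me1 antibody.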
A number is an active result; n = inactive; u = inconclusive; x = no result given; [ ] = remark or other dose. Most compounds without a hit are left out; they make up all but 11% or so of the library. Unless noted, calls come from the whole dose curve; as a rule, active = well fitted curve in the direction sought with a large enough effect; inconclusive = small, poorly fitted or top-dose-only effect, or another doubt; inactive = no such curve, though single readings can be large; an effect the other way counts as inactive or inconclusive.

SMILES	Tau fibril FP	Sfp inh	Tau fluor cs	Tau ThT inhib	Coupling enz	G9a inh
COc1ccc2[nH]cc(CCNc3ccnc(-c4ccc(N(C)C)cc4)n3)c2c1	x	u	x	x	n	n[0.501 µM]
CCN(CCO)C(=O)c1ccc2nc(Cc3cccc(Cl)c3)oc2c1	x	n	x	x	n	x
Cc1cc(C)cc(NC(=O)C(OC(=O)C2=COCCO2)c2ccccc2)c1 (centres undefined)	n	n	n	n	n	25.1µM
O=C1/C(=C\c2ccco2)SC(=S)N1C1CCS(=O)(=O)C1 (centres undefined)	u	32µM	u	25µM	n	x
O=C(Nc1ccccc1C(=O)O)c1ccc2ccccc2n1	n	u	n	n	-39.6	u
Cc1cc(C)nc(SCC(=O)NCc2ccco2)n1	n	u	n	n	n	45µM
NNC(=S)NC1CCS(=O)(=O)C1 (centres undefined)	n	8.9µM	n	x	n	x
CCC(=O)/C=C1\Sc2ccc(OC)cc2N1CCO	n	n	n	n	n	n
CC(Sc1ccc2c(c1)OCCO2)C(=O)Nc1ccc(N2CCOCC2)cc1 (centres undefined)	n	n	n	n	n	50.1µM
CCn1c(SCc2nc3ccccc3[nH]2)nnc1-c1ccc(OC)cc1	n	n	n	n	n	x
C[C@@H](C(=O)CC(=O)OC(C)(C)C)[C@@H](O)c1c(F)cccc1Cl	x	n	x	x	n	x
Cc1ccnc(Nc2nc(-c3ccc(O)cc3O)cs2)c1	x	40µM	x	x	n	79µM
Cc1ccc(Nc2nc(N3CCOCC3)c3ccccc3n2)cc1	n	n	n	n	n	u
O=C(Cc1ccccc1)NNC(=O)c1cnccn1	n	35.5µM	n	n	n	1.78µM
C[C@@H]1CC2[C@@H]3CC[C@H]4CC(=O)CC[C@]4(C)C3=CC[C@]2(C)[C@@]1(O)C(=O)CO (some centres undefined)	x	n	x	x	n	56µM
CN(C)S(=O)(=O)c1cccc2c1C(=O)c1ccccc1C2=O	n	n	n	n	n	u
O=C(O)c1ccc(-c2ccc(/C=N/Nc3ccc([N+](=O)[O-])cc3)o2)cc1	n[0.0958 µM]	u	n[0.0958 µM]	x	n	50µM
Cc1cc(Br)cc(C)c1NC(=O)c1sc2ncn(Cc3cccc(F)c3)c(=O)c2c1C	n	x	n	u	x	n
COc1cccc(CN2CC(C(=O)N3CCN(c4ccc(Cl)cc4)CC3)CCC2=O)c1 (centres undefined)	x	n	x	x	x	n
CCN(CC)S(=O)(=O)c1ccc(C)c(NC(=S)N2CCN(c3ccccn3)CC2)c1	x	u	x	x	n	32µM
Cc1cc(C)c(S(=O)(=O)Nc2nnc(C)s2)c(C)c1	n	n	n	n	n	n
Cc1cccc(C(=O)OCc2cc(=O)n3ccsc3n2)c1	n	x	n	n	x	n
CCN1CCN(CC(O)COc2ccc(Cl)cc2)CC1 (centres undefined)	n	n	n	n	n	n
Cc1cc(C(=O)NP(=O)(N2CCOCC2)N2CCOCC2)c(C)n1-c1ccc(N(C)C)cc1	n	n	n	u	n	22µM
Cc1cccc(N(CC(=O)NC(C)c2ccccc2)S(=O)(=O)c2ccccc2)c1C (centres undefined)	n	x	n	n	x	n
SMILES	Tau fibril FP	Sfp inh	Tau fluor cs	Tau ThT inhib	Coupling enz	G9a inh
COc1ccccc1NS(=O)(=O)c1cccc2cccnc12	n	n	n	n	n	n
Cc1ccc(C2c3c(oc4ccccc4c3=O)C(=O)N2c2nnc(C(C)C)s2)o1 (centres undefined)	n	n	n	n	n	50µM
CC(C)NC(=O)c1onc(CSc2ccc(F)c(F)c2)c1C(=O)O	n	79µM	n	n	n	n[0.501 µM]
O=C(COC(=O)C1=NN(c2ccccc2)C(=O)CC1)Nc1ccc([N+](=O)[O-])cc1C(F)(F)F	x	x	x	x	x	n[12.7 µM]
COc1ccccc1CNS(=O)(=O)c1cccs1	x	n	x	x	n	x
CCOC(=O)C1=C(C)N=C2c3ccccc3C(=O)C2C1c1ccc(Cl)cc1 (centres undefined)	n	n	7.9µM[quencher]	u	n	40µM
Cc1ccc(-c2n[nH]c(=S)c3ccccc23)cc1	n	n	n	n	n	32µM
O=C(Cc1ccc(Cl)cc1)Nc1cc(S(=O)(=O)N2CCOCC2)ccc1N1CCCC1	n	n	n	n	n	45µM
COc1ccccc1NC(=O)c1cc(S(=O)(=O)N2CCOCC2)ccc1Cl	n	n	n	n	n	n
NCC1O[C@@H](O[C@@H]2C(O)[C@H](O[C@H]3OC(CO)C(O)C(N)C3O)[C@@H](N)C[C@H]2N)C(N)C(O)C1O (some centres undefined)	n	n	n	n	n	n[2.33 µM]
CCN(CC)c1ccc(NC(=O)C2=CCN(S(=O)(=O)c3ccc(F)cc3)CC2)c(C)c1	n	n	n	u	n	11µM
Cc1ccc(NC(=O)C2C3C=CC4(O3)C2C(=O)N(CCCN2CCCC(C)C2)C4C(=O)NC2CCCCC2)cc1 (centres undefined)	x	n	x	x	n	u
Nc1cc(Cl)ccc1N1CCCCC1	n	n	n	n	n	n
COc1cc(OC)cc(C(=O)NCCN2CCOCC2)c1	n	n	n	n	n	8.9µM
C=CCNCC#CCOc1ccc(OC)cc1	n	n	n	n	n	10µM
COc1ccc(N2CCN(CC(=O)Nc3ccc(C)cc3)CC2)cc1	x	n	x	x	n	x
O=C(NCc1ccccc1)C1CCN(S(=O)(=O)Cc2ccccc2)CC1	n	x	n	n	x	n
CCS(=O)(=O)N1CCN(Cc2ccccc2OC)CC1	n	28.2µM	n	n	n	2.51µM
O=[N+]([O-])c1cccc(S(=O)(=O)Nc2ccc(-c3ccc(N4CCOCC4)nn3)cc2)c1	x	x	x	x	x	44.7µM
NNc1ccc(Cl)c(C(=O)O)c1	n	n	n	u	n	1.3µM
NC(=O)CC(NC(=O)c1ccccc1)c1ccc(NCCOc2ccccc2)c([N+](=O)[O-])c1 (centres undefined)	n	n	n	13µM	n	u
